# Mtb RmlCD inh: inhibitors of Mycobacterium tuberculosis RmlC and RmlD coupled enzymes; P9WH09+P9WH11; RmlC+RmlD coupled enzyme assay, percent inhibition; primary screen in compound mixtures; inhibition, % at 3.6 µM; 160,000 tested, 0.03% active; in the data active = inhibition mostly above about 34%, no sharp cut-off
# Target sequence (P9WH09 whole entry, looked up): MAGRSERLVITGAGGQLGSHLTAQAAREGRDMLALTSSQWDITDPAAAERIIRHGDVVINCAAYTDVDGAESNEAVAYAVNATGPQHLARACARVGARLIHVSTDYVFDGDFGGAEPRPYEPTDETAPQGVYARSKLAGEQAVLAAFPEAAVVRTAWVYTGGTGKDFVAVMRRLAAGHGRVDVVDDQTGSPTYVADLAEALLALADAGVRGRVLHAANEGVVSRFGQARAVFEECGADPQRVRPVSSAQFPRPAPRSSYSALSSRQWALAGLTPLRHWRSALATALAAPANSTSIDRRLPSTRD
# Target sequence (P9WH11 whole entry, looked up): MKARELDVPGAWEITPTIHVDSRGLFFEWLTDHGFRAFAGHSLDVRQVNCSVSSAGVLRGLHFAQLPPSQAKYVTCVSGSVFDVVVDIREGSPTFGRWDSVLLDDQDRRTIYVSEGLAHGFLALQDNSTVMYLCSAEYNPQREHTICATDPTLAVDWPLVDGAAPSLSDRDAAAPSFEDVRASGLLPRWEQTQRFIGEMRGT
# YopH PTP inh: blocks Yersinia enterocolitica YopH tyrosine phosphatase. AID 898. 140,000 tested, 0.16% active. fluorescence Ex485/Em525. inhibition, % (test concentration not listed); in the data active = inhibition above about 50%
# A number is an active result; 0 = inactive; - = no result shown. This excerpt belongs to a sample that is enriched for hits.
SMILES,Mtb RmlCD inh,YopH PTP inh
COc1ccc2oc(=O)cc(C)c2c1,0,0
COc1ccc(OC)c(-c2c3cc(O)c(=O)cc-3oc3cc(O)c(O)cc23)c1,0,55
O=C(O)c1ccccc1SCC(=O)N1CCCCC1,0,0
CCOc1ccc(C(=S)N2CCOCC2)cc1OC,-,50
CCOC(=O)CC(=O)CSc1nc(CC)c(C)cc1C#N,36,-
Cc1ccc(N2C(=O)[C@@H]3[C@H](C2=O)C2c4ccccc4C=CN2[C@@H]3C(=O)c2ccco2)cc1 (stereo partly specified),0,92
CC1(C)COC(/C=C/c2ccc([N+](=O)[O-])cc2)=N1,0,52
COc1ccc(-n2nc3ccccc3n2)cc1,0,50
CCOC(=O)C(NC(=O)NCc1ccc(F)cc1)(OCC)C(F)(F)F (stereo unspecified),0,0
Fc1ccc(-c2csc3[n+]2CCS3)cc1,-,0
CC1CCN(c2ncnc3ccccc23)CC1,-,0
CN1C(=O)N(C)C2(c3ccccc3)NC(=O)NC12c1ccccc1 (stereo unspecified),0,0
O=c1cc2oc3cc(O)c(O)cc3c(-c3ccccc3O)c-2cc1O,0,-
COC(=O)C1C(C(C)C)N(c2ccccc2)OC1(C)O (stereo unspecified),0,59
COc1ccc(C(=O)OC2CCN(C)CC2)cc1,-,0
c1ccc(Cn2nnnc2C(c2cccs2)N2CCOCC2)cc1 (stereo unspecified),-,0
COc1ccc(OC)c(CN2CCN(C(=O)c3cccs3)CC2)c1,-,0
COc1ccc(N2C(=O)[C@@H]3[C@H](C2=O)[C@H]2c4ccccc4C=CN2[C@@H]3C(=O)Nc2ccccc2)cc1,0,0
O=C(c1ccco1)[C@@H]1[C@@H]2C(=O)N(c3ccccc3)C(=O)[C@@H]2C2c3ccccc3C=CN21 (stereo partly specified),-,82
O=C(O)c1ccccc1SCC(=O)N1c2ccccc2Sc2ccccc21,0,60
CCOC(=O)C(NC(=O)Nc1ccccc1)(OCC)C(F)(F)F (stereo unspecified),-,53
CN(C)c1ccc(-c2noc(C3CCN(S(=O)(=O)c4cccc(Cl)c4)CC3)n2)cc1,0,0
CCN1C(=O)N(c2cccc3ccccc23)C(C)=CC1(C)C,-,0
O=S(=O)(c1ccc2ccccc2c1)N1CCC(c2nc(-c3ccncc3)no2)CC1,-,50
O=c1[nH]c(-c2ccccn2)nc2sc(-c3ccccc3)cc12,0,-
SMILES,Mtb RmlCD inh,YopH PTP inh
S=c1[nH]nc(-c2ccc(Cl)cc2)n1/N=C/C=C/c1ccco1,0,-
Clc1ccc(-c2n[nH]c3c2Cc2ccccc2-3)cc1Cl,0,-
CCc1nc(SCC(=O)O)c(C#N)cc1C,0,0
CN1c2ccccc2N(C)C1(C)c1ccccc1,0,85
CCOC(=O)c1oc2ccc(S(=O)(=O)n3nc(-c4ccccc4)cc3N)cc2c1C,0,0
Cc1nc(NCc2ccco2)nc2c1C(=O)CC(C)C2 (stereo unspecified),0,0
O=C(COC(=O)c1cccnc1Cl)NCc1cccs1,0,-
O=[N+]([O-])c1ccc(-c2csc3[n+]2CCS3)cc1,-,51
CC(C)(C)C(=O)[C@@H]1[C@@H]2C(=O)N(c3ccc4c(c3)OCCO4)C(=O)[C@@H]2C2c3ccccc3C=CN21 (stereo partly specified),-,0
Cn1c(=O)oc2ccc(C(=O)CSc3nnnn3-c3ccccc3)cc21,0,0
CC(=O)[C@@H]1[C@@H]2C(=O)N(Cc3ccccc3)C(=O)[C@@H]2C2c3ccccc3C=CN21 (stereo partly specified),0,0
COc1ccc2nc3ccccc3nc2c1,0,-
Cn1nc(C(=O)Nc2nnc(C3CC3)s2)c2ccccc2c1=O,0,-
CCCCOC(=O)C1=C(C)NC2(O)c3ccccc3C(=O)C12O (stereo unspecified),0,67
CCOC(=O)NC(Nc1nc2ccccc2s1)(C(=O)OCC)C(F)(F)F (stereo unspecified),-,0
CCN1c2ccccc2N(C)C1(C)c1ccccc1 (stereo unspecified),0,92
CC(C)OC(=O)C1C(=O)CC(C)(O)C(C(=O)OC(C)C)C1c1ccccc1 (stereo unspecified),0,-
CC(=C/C(=O)O)/C=C/c1ccc([N+](=O)[O-])cc1,0,0
Cc1c(Br)cc(C(=O)OC2CCN(C)CC2)c(C)c1C,0,54
COc1ccc(-n2cccc2C=O)cc1OC,0,0
O=C(c1ccco1)N1CCN(C(c2ccccc2Cl)c2nnnn2Cc2cccs2)CC1 (stereo unspecified),0,0
CCOC(=O)C1=C(C)N[C@@]2(O)c3ccccc3C(=O)[C@@]12O,0,0
CCOc1cc(C(=S)N2CCOCC2)ccc1OC,-,0
Cc1cccc(OCC(=O)N(Cc2cccs2)C2CCS(=O)(=O)C2)c1C (stereo unspecified),0,0
Cc1ccc(N2C(=O)[C@@H]3[C@H](C2=O)C2c4ccccc4C=CN2[C@@H]3C(=O)c2ccco2)c(C)c1 (stereo partly specified),-,95
